Assay results published in PubChem BioAssay (NCATS).
Results filed as inconclusive are left out. Active and inactive are the calls of the source. Calls follow the shape of the dose curve; as a rule, active = well fitted cell-killing curve with a large enough effect; inconclusive = small, poorly fitted or top-dose-only effect; inactive = flat fitted curve, though single readings scatter.

Assay: Cell Viability - LYMP2-016 (AID 984); also: nearly all actives have a fitted effect of over 55% in size
Conditions: LYMP2-016 lymphoblastoid cell viability, qHTS; series mostly up to 92.2 µM; activity change, negative = cytotoxicity: at the top concentration
Description: NIH Chemical Genomics Center [NCGC]
NIH Molecular Libraries Screening Centers Network [MLSCN]
National Institutes of Environmental Health Sciences [NIEHS]
National Toxicology Program [NTP]
We have developed a 1536-well cell-based assay for quantitative high throughput screening (qHTS) against a number of cell lines to determine in vitro cytotoxicity of small molecules. This particular assay uses a human lymphoblastoid cell line (LYMP2-016) purchased from Coriell Institute for Medical Research.
NCGC Assay Protocol Summary:
The CellTiter-Glo luminescent cell viability assay (Promega) is a homogeneous method to measure the number of viable cells in culture. The end point readout of this assay is based on quantitation of intracellular ATP, an indicator of metabolic activity, using the luciferase reaction. Luciferase catalyzes the oxidation of beetle Luciferin to oxyluciferin and light in the presence of ATP. The luminescent signal is proportional to amount of ATP present.
Using the CellTiter-Glo luminescent cell viability assay, the amount of cellular ATP was measured in the lymphoblastoid cell line with complete culture medium following compound treatment for 24 hours. The assay was performed in opaque white Kalypsys 1536-well plates. In the screen, tetraoctylammonium bromide was used as positive control. Library compounds were measured for their ability to cause acute toxicity in the cell line, as reflected by a decrease in intracellular ATP levels, in a concentration-dependent manner. […] AC50 values were determined from concentration-response data modeled with the standard Hill equation.
qHTS protocol for CellTiter Glo lymphoblastoid cellular assay
[Step] [Parameter] [Value] [Description]
1. Reagent; 5 uL; 2500 lymphoblastoid cells/well
2. Time; 5 hr; 37 C incubation
4. Controls; 23 nL; Tetraoctylammonium bromide 6.4pM to 92 uM
5. Time; 24 hr; 37 C incubation
6. Reagent; 5 uL; CellTiter Glo reagent
7. Time; 30 min; Room Temperature
8. Detection; Luminescence; Viewlux plate reader
Keywords: cell viability, cytotoxicity, lymphoblastoid cell line, luminescence, NTPHTS, NTPHTS_NCGC, NIEHS, DSSTox, MLSMR, MLSCN, NIH Roadmap, qHTS, NCGC
% is scaled to controls: 0 for no effect and ±100 for the full control effect.

| SMILES | activity change, negative = cytotoxicity |
| --- | --- |
| O=C(O)C(Br)Br | -21% (inactive) |
| Cc1ccc(N=C=O)cc1N=C=O | -3.05% (inactive) |
| C=C(Cl)CSC(=S)N(CC)CC | -24.7% (inactive) |
| Cl/C=C\Cl | -1.31% (inactive) |
| c1ccc(OCC2CO2)cc1 (stereo not given) | 1.06% (inactive) |
| O=C(O)c1cccc(Cl)c1 | 1.62% (inactive) |
| Brc1cccc(-c2ccccc2)c1 | -3.02% (inactive) |
| C=C(C)CCl | -0.839% (inactive) |
| CC(C)(Cl)Cl | -3.11% (inactive) |
| CCCCOC(C)=O | -1.66% (inactive) |
| C=CC#N | 2.74% (inactive) |
| Cc1cc(Cl)ccc1O | -3.69% (inactive) |
| Nc1cc(Cl)ccc1Cl | -2.8% (inactive) |
| CC(=O)CCC(C)=O | -0.707% (inactive) |
| Nc1ccc(Cl)c(Cl)c1 | -3.87% (inactive) |
| BrCC(Br)C1CCC(Br)C(Br)C1 (stereo not given) | 1.44% (inactive) |
| C/C=C/C=O | -1.46% (inactive) |
| Nc1ncc([N+](=O)[O-])s1 | 2.24% (inactive) |
| Nc1c(Br)cc([N+](=O)[O-])cc1[N+](=O)[O-] | -14.1% (inactive) |
| O=[N+]([O-])c1ccccc1CCl | -15.2% (inactive) |

| SMILES | activity change, negative = cytotoxicity |
| --- | --- |
| CC(C)Br | 1.89% (inactive) |
| CCC[N+](=O)[O-] | -7.38% (inactive) |
| CCOC(=O)CC(SP(=O)(OC)OC)C(=O)OCC (stereo not given) | -3.15% (inactive) |
| Clc1cc(Cl)c(Cl)c(Cl)c1 | -4.38% (inactive) |
| CCCN(CCC)c1c([N+](=O)[O-])cc(C(F)(F)F)cc1[N+](=O)[O-] | -3.77% (inactive) |
| O=Cc1ccc(Cl)cc1Cl | -6.18% (inactive) |
| O=NN1CCCCC1 | 0.518% (inactive) |
| O=C(O)c1cc(Cl)ccc1Cl | -3.09% (inactive) |
| O=C(O)C(Br)CBr (stereo not given) | -15.1% (inactive) |
| CC(C)(COCC1CO1)COCC1CO1 (stereo not given) | -10.4% (inactive) |
| CC(C)(Cl)[N+](=O)[O-] | -2.09% (inactive) |
| CCCCC(CC)COC(=O)c1ccc(C(=O)OCC(CC)CCCC)c(C(=O)OCC(CC)CCCC)c1 (stereo not given) | -5.19% (inactive) |
| O=C(O)CBr | -0.469% (inactive) |
| CC(C)(OOC(C)(C)c1ccccc1)c1ccccc1 | -7.98% (inactive) |
| C=CC=O | 0.199% (inactive) |
| CCN(N=O)C(N)=O | -5.81% (inactive) |
| OCC(Cl)CCl (stereo not given) | -1.72% (inactive) |
| CCOP(=S)(OCC)SCCSCC | 2.32% (inactive) |
| CN(C)C(=O)Nc1cccc(C(F)(F)F)c1 | 0.577% (inactive) |
| C=CC(=O)OCC(C)C | -0.599% (inactive) |
